The sample as a whole holds a higher share of hits than the screen did.
Pf Dd2 inh: qHTS Primary assay for Inhibitors of Plasmodium falciparum Dd2 growth in vitro. P. falciparum Dd2 growth, SYBR Green, 72 h. Potency, µM (titrated, usually from 28.9 µM), hits mostly inhibitors. AID 1347417, 2020. 120,000 tested, 4.3% active; active means well fitted inhibition curve with a large enough effect; further: nearly all actives have a fitted effect of over 65% in size
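Infected erythrocytes (Dd2, 0.3% parasitemia, 2.5% hematocrit final) are added to compound in RPMI-1640/Albumax II medium, grown 72 h at 37C in low oxygen, then lysed with saponin/Triton-X containing SYBR Green and read by fluorescence.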
Large screens that a line does not name were inactive.

Cc1ccccc1Nc1nc(-c2cccc(Cl)c2)c2c(n1)-c1ccccc1OC2	none
O=C(COc1ccc(F)cc1)N1CCC(CCOc2ccccc2F)C1 (configuration not stated)	none
COc1cccc(C(=O)N2CCCC(c3nn[nH]n3)C2)c1 (configuration not stated)	none
Cn1cc(C(=O)N2CCCCCCNC(=O)[C@@H]3C[C@@H](c4nc(Cc5ccccc5)no4)C[C@@H]32)cn1	none
O=C1N[C@@H]2CCN(C(=O)c3ccc(C(F)(F)F)cc3)[C@@H]2C(=O)N1c1ccc(F)cc1	none
COc1cc(-c2noc(-c3ncn4c3COC(c3ccc(F)cc3)C4)n2)cc(OC)c1OC (configuration not stated)	Pf Dd2 inh 11.2µM
CC(C)NC(=O)NC[C@H]1OC[C@@H](NCc2ncc[nH]2)[C@@H]1O	none
O[C@H]1[C@H](NCc2ccco2)[C@H]2CO[C@H](O2)[C@@H]1N1CCCCC1	none
CCCCS(=O)(=O)c1oc(-c2ccc(F)cc2)nc1S(=O)(=O)c1ccc(C)cc1	none
O=C1CCC(C(=O)N2CCSCC2)CN1CCc1cccc(F)c1 (configuration not stated)	none
CC(C)(C)OC(=O)N1CCC(c2c(C(=O)Nc3ccc4c(c3)OCO4)cnn2-c2ccc(F)cc2F)CC1	Pf Dd2 inh 13µM
COc1cc(CNCCCO)ccc1OCC(O)CN1CCSCC1 (configuration not stated)	none
CC(C)CCN1CC2(COCC(=O)N(Cc3cccc(OC(F)(F)F)c3)C2)C1	none
COc1ccc(N(Cc2cccs2)C(=O)c2ccco2)cc1	Pf Dd2 inh 10µM
CN(C)C[C@@H]1CN(S(C)(=O)=O)C[C@H]1NC(=O)c1cncn1C	none
O=C(c1nccc2ccccc12)N1CCC2(CC1)CC(O)CCO2 (configuration not stated)	none
O=C(c1cnccn1)N1CCC(Oc2cccnc2)C1 (configuration not stated)	none
CCc1cccc(NC(=O)Cn2c(N3CCOCC3)nc(COC)cc2=O)c1	none
CC(C)C(=O)N1Cc2ccccc2CC2(CCCN(Cc3ccccc3)C2)C1 (configuration not stated)	Pf Dd2 inh 3.5µM
CCOc1cccc(-c2noc(-c3nc(CC)no3)n2)c1	none
CCn1nccc1C(=O)NCCc1ncc(C)n1C1CC1	none
CN1C(=O)CC[C@]2(C(=O)NCc3ccco3)CCCC[C@@H]12	none
COc1cc2c(cc1Oc1ccccc1)NC(=O)C21CCN(c2ncc(F)cn2)CC1	Pf Dd2 inh 4.5µM
Cc1ccccc1NC(=O)c1ccc2nc(Cc3ccccc3)oc2c1	none
c1ccc(Nc2cc3c(cn2)CN(CC2CC2)CCN3)cc1	Pf Dd2 inh 12.6µM
COc1ccc(CN(C(=O)c2ccco2)c2ccc(CC(=O)NC(C)C)cc2)cc1	none
CN(C)c1ccc(CN2CCC3(C2)NC(=O)c2ccccc2O3)cc1 (configuration not stated)	none
Cc1ncoc1C(=O)N1CCC(c2noc(-c3cnccn3)n2)C1 (configuration not stated)	none
N#Cc1ccc(C(=O)N2CCCCCCNC(=O)[C@@H]3C[C@@H](c4nc(Cc5ccccc5)no4)C[C@@H]32)cc1	Pf Dd2 inh 11.2µM
CCn1cc(S(=O)(=O)NCCc2ncc(C)n2Cc2ccc(F)cc2)cn1	Pf Dd2 inh 6.31µM
COC1C(=O)N(c2cccc(F)c2)C12CCN(C(=O)C1CCCC1)CC2 (configuration not stated)	none
COc1cc2c(cc1OC1CCCC1)NC(=O)C21CCN(c2ccnc(C)n2)CC1	Pf Dd2 inh 13µM
COc1ccc(-n2ncc(C(=O)Nc3ccc4c(c3)OCO4)c2C2CCN(C(=O)OC(C)(C)C)CC2)cc1	Pf Dd2 inh 6.3µM
CCN1CCCC2(Cc3ccccc3CN(C(=O)CCC(=O)O)C2)C1 (configuration not stated)	none
COc1ccccc1CNC(=O)C1(CCO)CCN(Cc2ccccc2)C1 (configuration not stated)	none
O=C(CCc1ccccc1)N1CCC(Cc2nc(-c3ccc(F)cc3)no2)CC1	none
Cc1cc2nc3n(c(=O)c2n1CC(=O)NCCCc1ccccc1)CCCC3	none
COc1ccc(CC(=O)N2CC(=O)Nc3ccc(Br)cc3C2c2ccc(F)cc2)cc1 (configuration not stated)	none
O=C(c1cc[nH]c(=O)c1)N1C[C@@H](CO)[C@H](c2ccccn2)C1	none
COc1ccccc1CNC(=O)CN1CC2CC(C1)[C@H]1CCCC(=O)N1C2 (some centres not stated)	none
Cc1noc([C@@H]2CC(F)(F)CN2C(=O)COc2ccccc2)n1	none
CC(C)c1ccc(OCC(=O)Nc2cc(-c3nc4ncccc4o3)ccc2Cl)cc1	none
Cc1cc(S(=O)(=O)N2CCCC(Cn3cnc4cccnc43)C2)ccc1F (configuration not stated)	none

Source: PubChem (National Center for Advancing Translational Sciences (NCATS))
